ELG1 DNA repair: blocks ELG1-dependent DNA repair in HEK293T cells; HEK293T ELG1-luciferase reporter, luminescence, 16 h; DNA damage induced by 5-fluorouridine; Potency, µM (doses to about 46.1 µM), without a hit: at the top dose activity change, negative = inhibition, actives largely listed as inhibitors; actives 2.3% (n = 330,000); AID 504467; further: nearly all actives have a fitted effect of over 55% in size
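Cells (2,000 per well) received 5-fluorouridine plus test compound or DMSO and were incubated 16 hr at 37 °C, 5% CO2. Luciferase activity was read by luminescence 30 min after ONE-Glo addition; signal suppression marked inhibition of damage-induced ELG1 function.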
12-LOX inh: inhibitors of human 12S-lipoxygenase ALOX12. AID 1671190. P18054. Potency, µM (top dose mostly 108 µM), for inactives: at the top dose activity change, negative = inhibition, most hits filed as inhibitors. actives 1.1% (n = 580,000). purified 12hLO, xylenol orange hydroperoxide absorbance
Target sequence (P18054 whole entry, looked up): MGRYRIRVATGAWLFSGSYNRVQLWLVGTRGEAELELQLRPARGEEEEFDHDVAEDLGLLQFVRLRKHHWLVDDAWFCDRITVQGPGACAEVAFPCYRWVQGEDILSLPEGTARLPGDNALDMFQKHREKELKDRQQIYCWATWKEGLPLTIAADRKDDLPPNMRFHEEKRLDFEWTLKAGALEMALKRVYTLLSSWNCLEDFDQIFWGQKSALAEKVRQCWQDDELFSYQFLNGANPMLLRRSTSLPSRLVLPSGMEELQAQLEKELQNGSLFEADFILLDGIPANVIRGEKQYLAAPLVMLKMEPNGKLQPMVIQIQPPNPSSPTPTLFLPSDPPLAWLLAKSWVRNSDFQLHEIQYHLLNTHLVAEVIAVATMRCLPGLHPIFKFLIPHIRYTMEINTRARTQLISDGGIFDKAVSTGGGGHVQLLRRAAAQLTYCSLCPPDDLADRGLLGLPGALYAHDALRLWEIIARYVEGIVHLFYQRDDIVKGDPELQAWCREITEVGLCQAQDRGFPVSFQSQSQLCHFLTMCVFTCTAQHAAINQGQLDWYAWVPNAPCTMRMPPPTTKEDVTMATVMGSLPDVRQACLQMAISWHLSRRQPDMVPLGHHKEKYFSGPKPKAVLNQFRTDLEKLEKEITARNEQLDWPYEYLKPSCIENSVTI
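Purified human 12hLO at 150 nM in 25 mM Hepes, 0.01% Triton X-100, pH 7.0, preincubated 15 min at room temperature with compound. Reaction started with 40 uM arachidonic acid, 30 min at room temperature. Hydroperoxide measured by Fe-xylenol orange, 573/405 nm absorbance ratio.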
RORg inh: ROR gamma (mouse) transcription inhibition. P51450. Drosophila S2 Gal4-RORgamma UAS-luciferase reporter, 20 h. Potency, µM (highest dose often 53.6 µM), inactives show at the top dose activity change, negative = inhibition, hits mostly inhibitors. actives 5.4% (n = 310,000). AID 2551; further: nearly all actives have a fitted effect of over 60% in size
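Schneider cells (Drosophila), stable Gal4 DBD–ROR gamma + UAS-luc; 1 hr cmpd preincubation; Cu2+ induction 700 uM final; 20 hr ambient; luminescence.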
TDP1 cell noCPT: qHTS for Inhibitors of human tyrosyl-DNA phosphodiesterase 1 (TDP1): qHTS in cells in absence of CPT. DT40 Tdp1-/- hTDP1 cells, no CPT, ATP luminescence, 48 h. Potency, µM (doses to about 46.2 µM), without a hit: at the highest dose activity change, negative = growth inhibition, actives largely listed as inhibitors. actives 15% (n = 420,000). AID 686978, 2013; further: nearly all actives have a fitted effect of over 55% in size
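Growth of hTDP1-complemented DT40 Tdp1-knockout cells is measured by ATP luminescence after at least 48 hr compound exposure at 37 °C, with DMSO substituting for the 20 nM CPT used in the parallel screen.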
TDP1 cell CPT: growth inhibition of DT40 Tdp1-/-;hTDP1 cells with camptothecin (screen for TDP1 inhibitors) | chicken DT40 Tdp1-/-;hTDP1 cells + 20 nM CPT, ATP luminescence, 48 h | Potency, µM (highest dose often 46.2 µM), for inactives: top-dose activity change, negative = growth inhibition, usual class: inhibitors | actives 12% (n = 420,000); further: nearly all actives have a fitted effect of over 55% in size
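Chicken DT40 Tdp1-/- cells stably complemented with human TDP1 were seeded at 400 cells/well in medium containing 20 nM camptothecin, exposed to pin-transferred compounds, and grown at 37 °C for at least 48 hr. Viability was read as ATP luminescence.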
VP16 counter: Gal4-VP16 reporter inhibition counter-screen; Potency, µM (titrated, usually from 53.6 µM), without a hit: top-dose activity, negative = inhibition, hits mostly inhibitors; Drosophila S2 Gal4-VP16 UAS-luciferase, luminescence, 20 h; actives 3.5% (n = 310,000);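 further: Gal4-VP16 expression switched on by copper sulfate through the metallothionein promoter; nearly all actives have a fitted effect of over 50% in size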
Active calls of the source: *; ? = inconclusive; · = no result given. A selection: hits, their analogues and other compounds. The true share with any hit is near 15%. The call rests on the fitted dose curve; in most records, active means well fitted curve in the direction sought with a large enough effect; inconclusive means small, poorly fitted or top-dose-only effect, or another doubt; inactive means no such curve, though single readings can be large; an effect the other way counts as inactive or inconclusive. On the % scale 0 is the no-effect control and ±100 the full control effect; potency means the concentration at half of the fitted maximal effect.

SMILES	ELG1 DNA repair	12-LOX inh	RORg inh	TDP1 cell noCPT	TDP1 cell CPT	VP16 counter
O=C(NC(=S)N1CCCC1)c1ccc(Cl)cc1	24.2%	?	11.4%	-22.2%	-17.4%	14.3%
O=C(Nc1ccc(Cl)cc1)C1Cc2c(-c3ccccc3Oc3ccccc3)ccnc2O1 (centres undefined)	·	-13.7%	·	?	23.1µM*	·
CC(Oc1ccc(Cl)cc1Cl)C(=O)N1CC(=O)Nc2ccccc21 (centres undefined)	·	-5.6%	·	·	·	·
Cc1cc(OCc2ccc(C(=O)n3cccn3)o2)ccc1Cl	?	-4.6%	?	?	?	-5.2%
COc1ccc(-n2c(C)c3c(C)nnc(C)c3c2C)cc1OC	·	-0.8%	·	14.6µM*	16.4µM*	·
Cn1c(=O)[nH]c(=O)c2c1nc(N1CCCC1)n2CC(O)CO (centres undefined)	·	1.3%	·	·	·	·
Cc1ccc(NC(=S)Nc2ccc(C(C)C)cc2)cc1S(=O)(=O)N1CCCCCC1	11.6µM*	?	3.16µM*	16.4µM*	23.1µM*	4.47µM*
Cc1cccc(C)c1NC(=O)c1c[nH]c2ccccc12	?	?	15.0%	25.9µM*	18.4µM*	?
COc1ccc(CCN2CC(C(=O)NCCc3cccc(F)c3)CCC2=O)cc1 (centres undefined)	14.1%	-1.9%	-0.8%	4.2%	-5.8%	4.3%
Cc1ccc(/C=C2/Sc3ccc(C(=O)NCc4ccccn4)cc3NC2=O)cc1	17.8%	11.1%	?	-10.0%	?	-18.0%
Cc1ccc(C)c(C(C)NC(=S)NCc2ccc(F)cc2)c1 (centres undefined)	?	?	5.01µM*	?	23.1µM*	1.41µM*
O=c1c2ccccc2nc2c3ccccc3c(NCc3ccccn3)nn12	?	0.2%	-8.6%	14.6µM*	?	-10.7%
O=c1cc(CSc2ccccc2NS(=O)(=O)c2ccc(F)cc2)nc2ccc(Cl)cn12	·	-27.4%	·	·	·	·
COc1ccc(CCNC(=O)c2c(O)nc3c(C)cccn3c2=O)cc1OC	·	-17.2%	·	?	23.1µM*	·
CCOc1ccccc1NC(=O)c1c(NC(=O)c2cccc(C)c2)sc2c1CCCC2	·	0.0%	·	23.1µM*	?	·
CC(=O)c1cc(CN2CCC(n3nccc3NC(=O)Cc3ccccc3)CC2)cs1	·	18.4%	·	·	·	·
NC(Cc1ccc(C(F)(F)F)cc1)c1csc(NC(=O)NCCc2ccccc2)n1 (centres undefined)	·	?	·	13µM*	11.6µM*	·
O=C(COc1ccccc1F)Nc1ccc2nc(SCc3ccccc3)sc2c1	·	-14.0%	·	-19.6%	-26.4%	·
